Records with an inconclusive call do not appear. Entries that show only a call come without a potency. Active and inactive are the calls of the source. Unless noted, the call rests on the fitted dose curve; in most records, active means well fitted curve in the direction sought with a large enough effect in the repeat runs; inconclusive means weak or mixed curves; inactive means no such curve, though single readings can be large; an effect the other way counts as inactive or inconclusive.
Assays:
[1] = qHTS assay to identify aromatase inhibitors - cell viability counter screen (AID 743084);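 further: cells stimulated with testosterone during compound exposure; nearly all actives have a fitted effect of over 55% in size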; further: potency means the concentration at half of the fitted maximal effect
[2] = qHTS assay to identify small molecule that activate the aryl hydrocarbon receptor (AhR) signaling pathway - cell viability counter screen (AID 743086); further: nearly all actives have a fitted effect of over 45% in size; further: potency means the concentration at half of the fitted maximal effect
Method in brief: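 HepG2-AhR-luc (HG2L7.5c1) cells, 4000/well, were preincubated 5 h at 37C, exposed to compound in qHTS format for 24 hr at 37C, then given CellTiter-Fluor for 30 min; viability was read as fluorescence in the reporter wells.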

[3] = qHTS assay to identify small molecule antagonists of the peroxisome proliferator-activated receptor gamma (PPARg) signaling pathway - cell viability counter screen (AID 743194); further: nearly all actives have a fitted effect of over 55% in size; further: potency means the concentration at half of the fitted maximal effect
Method in brief: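 PPARg-UAS-bla HEK293H cells were plated, rested 5 h at 37 C, then treated with compounds plus rosiglitazone (50 nM final) for 17 h at 37 C; viability was then read by CellTiter-Glo luminescence after 30 min at room temperature.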

[4] = qHTS assay for small molecule agonists of the antioxidant response element (ARE) signaling pathway - cell viability counter screen (AID 743203; calls by dose curve; further: nearly all actives have a fitted effect of over 55% in size; further: potency means the concentration at half of the fitted maximal effect)
Method in brief: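 ATP content via CellTiter-Glo luminescence served as the viability measure. Cells: ARE-bla HepG2, 2,000 per well. Exposure: 16 hrs, 37C/5% CO2.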

[5] = qHTS assay for small molecule activators of the heat shock response signaling pathway - cell viability counter screen (AID 743209); further: nearly all actives have a fitted effect of over 50% in size; further: potency means the concentration at half of the fitted maximal effect
Method in brief: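 Compounds dissolved in DMSO were added to overnight-plated HSE-bla HeLa cells and left 5 h at 37 C. Cell viability was quantified by luminescence using CellTiter-Glo.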

[6] = qHTS assay for small molecule activators of the heat shock response signaling pathway (AID 743210; active means well fitted activation curve with a large enough effect in the signal ratio in the repeat runs, with a control signal flat, not every such curve was filed as active; the % refers to the signal ratio; further: series mostly up to about 63 µM)
Method in brief: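 Heat shock element–beta-lactamase HeLa reporter cells; qHTS with compounds for 5 h at 37 C; detection by FRET substrate fluorescence after 2.5 h at RT.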

[7] = molecular target: Peroxisome proliferator-activated receptor gamma (Homo sapiens) (UniProt P37231); test: qHTS assay to identify small molecule agonists of the peroxisome proliferator-activated receptor gamma (PPARg) signaling pathway (AID 743094; active means well fitted activation curve with a large enough effect in the signal ratio in the repeat runs, not every such curve was filed as active; the % refers to the signal ratio)
Method in brief: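 Agonism was assessed in a beta-lactamase reporter system, HEK293H cells with a stably integrated UAS-bla construct under PPARg control; the 17 h treatment at 37C preceded a 1 h room-temperature FRET substrate read.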

[8] = qHTS assay for small molecule agonists of the antioxidant response element (ARE) signaling pathway (AID 743202; active means well fitted activation curve with a large enough effect in the signal ratio in the repeat runs, not every such curve was filed as active; the % refers to the signal ratio; further: potency means the concentration at half of the fitted maximal effect)
Method in brief: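 Following a 16 h, 37 C exposure of reporter HepG2 cells (ARE-driven beta-lactamase, 2,000 cells/well) to compounds, FRET substrate was applied for 2 h at room temperature and fluorescence intensity recorded.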

[9] = molecular target: Peroxisome proliferator-activated receptor gamma (Homo sapiens) (UniProt P37231); test: qHTS assay to identify small molecule antagonists of the peroxisome proliferator-activated receptor gamma (PPARg) signaling pathway (AID 743191; calls by dose curve; further: series mostly up to about 63 µM; nearly all actives have a fitted effect of over 30% in size)
Method in brief: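 GeneBLAzer PPARg UAS-bla HEK293H cells carrying a UAS-driven beta-lactamase reporter were plated at 3000 cells/well, preincubated 5 h at 37C, then given compound for 17 h at 37C; LiveBLAzer B/G FRET substrate was read after 1 h at room temperature.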

[10] = molecular target: Aryl hydrocarbon receptor (Homo sapiens) (UniProt P35869); test: qHTS assay to identify small molecule that activate the aryl hydrocarbon receptor (AhR) signaling pathway (AID 743085); further: nearly all actives have a fitted effect of over 15% in size; further: potency means the concentration at half of the fitted maximal effect;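 on activation: HG2L7.5c1 human HepG2 liver cells with stably integrated DRE-driven firefly reporter; series mostly up to about 70 µM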
Method in brief: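 Luminescence (ONE-Glo) from a dioxin-responsive-element luciferase reporter in HG2L7.5c1 HepG2 cells after 24 hr compound exposure at 37C; viability measured by CellTiter-Fluor fluorescence beforehand.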

Chain of Peroxisome proliferator-activated receptor gamma (Homo sapiens) (P37231 whole entry, looked up): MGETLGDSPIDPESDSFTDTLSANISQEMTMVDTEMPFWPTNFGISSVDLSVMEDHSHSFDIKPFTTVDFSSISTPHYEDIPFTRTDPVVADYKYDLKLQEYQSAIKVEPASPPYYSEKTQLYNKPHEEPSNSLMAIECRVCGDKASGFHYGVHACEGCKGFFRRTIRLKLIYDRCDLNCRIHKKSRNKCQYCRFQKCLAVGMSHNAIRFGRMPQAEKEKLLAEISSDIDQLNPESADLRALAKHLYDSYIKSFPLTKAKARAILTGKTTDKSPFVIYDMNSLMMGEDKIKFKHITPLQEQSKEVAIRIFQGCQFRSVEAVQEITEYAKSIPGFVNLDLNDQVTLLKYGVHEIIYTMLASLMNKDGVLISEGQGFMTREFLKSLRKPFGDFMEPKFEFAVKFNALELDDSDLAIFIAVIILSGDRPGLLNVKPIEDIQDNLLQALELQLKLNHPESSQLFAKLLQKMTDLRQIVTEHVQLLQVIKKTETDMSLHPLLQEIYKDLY
Chain of Aryl hydrocarbon receptor (Homo sapiens) (P35869 whole entry, looked up): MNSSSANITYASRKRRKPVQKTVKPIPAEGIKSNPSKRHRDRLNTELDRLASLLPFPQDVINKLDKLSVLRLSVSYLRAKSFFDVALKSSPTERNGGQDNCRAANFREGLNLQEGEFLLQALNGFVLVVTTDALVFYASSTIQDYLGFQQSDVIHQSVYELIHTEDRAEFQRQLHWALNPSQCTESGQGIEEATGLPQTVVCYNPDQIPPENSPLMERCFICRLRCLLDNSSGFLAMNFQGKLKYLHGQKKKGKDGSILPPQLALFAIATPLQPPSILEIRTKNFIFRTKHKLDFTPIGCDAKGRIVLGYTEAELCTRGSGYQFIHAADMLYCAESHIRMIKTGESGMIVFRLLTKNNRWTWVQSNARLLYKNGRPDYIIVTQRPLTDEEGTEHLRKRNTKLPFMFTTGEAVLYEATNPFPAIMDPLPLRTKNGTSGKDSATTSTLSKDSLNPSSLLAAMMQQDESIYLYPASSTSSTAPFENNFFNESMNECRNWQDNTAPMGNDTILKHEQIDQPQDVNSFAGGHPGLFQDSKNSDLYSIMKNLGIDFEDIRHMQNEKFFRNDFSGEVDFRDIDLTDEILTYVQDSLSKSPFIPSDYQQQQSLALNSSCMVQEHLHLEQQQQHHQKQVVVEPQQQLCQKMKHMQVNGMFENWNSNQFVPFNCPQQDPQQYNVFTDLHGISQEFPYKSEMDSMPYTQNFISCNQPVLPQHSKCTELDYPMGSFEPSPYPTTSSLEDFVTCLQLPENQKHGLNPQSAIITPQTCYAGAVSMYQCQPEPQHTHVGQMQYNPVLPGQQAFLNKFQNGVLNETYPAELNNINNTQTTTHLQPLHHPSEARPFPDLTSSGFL

Row | SMILES | Potency [1] | Potency [2] | Potency [3] | Potency [4] | Potency [5] | Potency [6] | Potency [7] | Potency [8] | Potency [9] | Potency [10]
1 | CCCCC(CC)COP(=O)(O)O (stereo not drawn) | inactive | inactive | inactive | inactive | inactive | inactive |  |  |  | 
2 | CCOc1ccc(Cc2nccc3cc(OCC)c(OCC)cc23)cc1OCC | inactive | inactive | inactive | inactive | inactive | inactive | inactive |  |  | 
3 | CC(=O)Nc1cc(S(=O)(=O)O)cc2cc(S(=O)(=O)O)c(N=Nc3ccccc3)c(O)c12 | 24.3 µM (active) | 19.3 µM (active) | inactive | inactive | inactive | inactive | inactive | inactive |  | 
4 | c1ccc2sc(SN(C3CCCCC3)C3CCCCC3)nc2c1 | inactive | inactive |  | inactive | inactive | inactive | inactive | 30.3 µM (active) |  | 
5 | CCCCCC[C@@H](O)C/C=C\CCCCCCCC(=O)O | inactive | inactive |  |  |  |  | inactive |  |  | 
6 | C[C@]1(Cn2ccnn2)[C@H](C(=O)O)N2C(=O)C[C@H]2S1(=O)=O | inactive | inactive | inactive | inactive | inactive | inactive |  |  |  | 
7 | Oc1cccc(O)c1O | inactive |  | inactive | inactive | inactive | inactive | inactive | inactive | inactive | 
8 | CCCCN1CCCC1C(=O)Nc1c(C)cc(C)cc1C (stereo not drawn) | inactive | inactive | inactive | inactive | inactive |  |  | inactive |  | 
9 | Cc1cc(C)c(N)cc1C | inactive | inactive | inactive | inactive | inactive | inactive | inactive | inactive |  | 
10 | O=c1c(O)c(-c2ccc(O)cc2)oc2cc(O)cc(O)c12 | inactive | inactive | inactive | inactive | inactive | inactive |  | inactive |  | 
11 | C=C/C(C)=C/C/C=C(\C)CCC=C(C)C |  | inactive | inactive |  |  |  |  | 54.5 µM (active) |  | inactive
12 | O=C1c2ccccc2C(=O)C1(O)O |  | inactive | inactive |  | inactive |  | inactive | inactive | inactive | 61.4 µM (active)
13 | Cc1[nH]cnc1CN1CCc2c(c3ccccc3n2C)C1=O | inactive | inactive | inactive | inactive | inactive | inactive | inactive | inactive |  | 
14 | O=C=Nc1cccc(C(F)(F)F)c1 | inactive | inactive |  | inactive | inactive | inactive | inactive |  |  | 
15 | Nc1nnc(-c2ccc([N+](=O)[O-])o2)o1 | 61.1 µM (active) | 54.5 µM (active) |  | 48.6 µM (active) | inactive | inactive | inactive |  | inactive | 
16 | O=C1NC(=O)c2cc([N+](=O)[O-])ccc21 |  | inactive | inactive | inactive | inactive | inactive | inactive |  |  | inactive
17 | Oc1ccc(Cl)c2cccnc12 |  | inactive |  | inactive | inactive |  | inactive | 23.7 µM (active) |  | 11.9 µM (active)
18 | CCCCCCCC/C=C\CCCCCCCCCCCC(=O)O | inactive | inactive | inactive | inactive | inactive | inactive | inactive | inactive |  | 
19 | C=C1CCC2CC1C2(C)C (stereo not drawn) | inactive | inactive | inactive | inactive | inactive | inactive | inactive | inactive |  | 
20 | COC(=O)C1=C(C)NC(C)=C(C(=O)O[C@@H]2CCCN(Cc3ccccc3)C2)[C@@H]1c1cccc([N+](=O)[O-])c1 | inactive |  | inactive |  | inactive | inactive |  |  |  | 
21 | O=c1cc(-c2ccccc2)oc2ccc3ccccc3c12 | inactive | inactive | 19.5 µM (active) |  | 24.5 µM (active) |  |  |  | inactive | 
22 | c1cc(N(CC2CO2)CC2CO2)ccc1Cc1ccc(N(CC2CO2)CC2CO2)cc1 (stereo not drawn) | 27.3 µM (active) | 54.5 µM (active) |  |  | inactive |  |  |  |  | 
23 | O=C(O)c1cccc(-c2noc(-c3ccccc3F)n2)c1 | inactive |  |  |  | inactive | inactive |  |  |  | 
24 | CC(C)(c1ccccc1)c1ccccc1 |  | inactive | inactive | inactive | inactive | inactive | inactive | inactive |  | inactive
25 | C=CC(=O)OCC1CC2CC1C1CCC(COC(=O)C=C)C21 (stereo not drawn) | inactive | inactive |  | inactive |  |  | inactive |  |  | 
26 | C[C@@H](O)[C@H]1C(=O)N2C(C(=O)O)=C([C@H]3CCCO3)S[C@H]12 | inactive | inactive | inactive | inactive | inactive |  | inactive |  | inactive | 
27 | CCOC(C)=O | inactive |  | inactive | inactive | inactive | inactive | inactive | inactive |  | 
28 | OC1(c2ccccc2)CCNCC1 |  |  | inactive | inactive | inactive | inactive |  | inactive |  | 
